Inconclusive results are not listed. The source made the active and inactive calls. Unless noted, calls come from the whole dose curve; as a rule, active = well fitted curve in either direction with a large enough effect (not every such curve was filed as active); inconclusive = small, poorly fitted or top-dose-only effect, or another doubt; inactive = flat fitted curve, though single readings scatter.
Experiments:
[1] = biological target: Lysosomal acid glucosylceramidase (Homo sapiens) (UniProt P04062); assay: Glucocerebrosidase-p2 (AID 348; in the data active = potency below about 10 µM; note: potency is the fitted concentration of half-maximal effect); settings: purified GBA, blue fluorogenic substrate, 40 min
How it was run: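 Normal human glucocerebrosidase (0.2 nM) with blue fluorogenic substrate (80 uM final) in citrate/phosphate pH 5.9 with 10mM sodium taurocholate, 0.01% tween-20; 40 min RT, NaOH/glycine stop; fluorescence Ex 365/Em 440; AC50 from a titration from 0.6 nM upwards.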

[2] = AP1 Signaling Pathway (AID 357); settings: ME-180 AP-1-bla reporter, EGF-induced, beta-lactamase ratio, 5 h; at 7.69 µM (top of the series) unless noted;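 note: ME-180 reporter cells stimulated with EGF at its EC50 level; % is set by controls: 0 for no effect and ±100 for the full control effect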
How it was run: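 Beta-lactamase reporter under AP-1 response element, ME-180 background. Stimulus: EC50 EGF. Compound exposure 5 h, 37 °C. Detection: CCF4, 2.5 h RT, 460/530 nm. Values: AC50 from titration.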

[3] = NFAT Signaling Pathway (AID 444); settings: Jurkat NFAT-bla M1, carbachol, beta-lactamase ratio, 5 h; at 7.69 µM (top of the series) unless noted;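 note: carbachol stimulus at about its EC50 of 1 µM final; % is set by controls: 0 for no effect and ±100 for the full control effect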
How it was run: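 Read-out: CCF4 FRET ratio (460 nm/530 nm) after 1 h RT dye loading, used for %activity and AC50 from titration series. Cells: Jurkat NFAT-β-lactamase/M1 line, treated with compound plus 1 uM carbachol for 5 h, 37 °C.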

[4] = Stat Signaling Pathway (AID 446); settings: ME-180 (cervical carcinoma) SIE beta-lactamase reporter, IL-6 stimulated, 5 h; at 7.69 µM (top of the series) unless noted;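 note: ME-180 cervical cancer cells given 40 pM IL-6 alongside compound; SIE-controlled beta-lactamase reporter measured as 460/530 nm FRET emission ratio; % is set by controls: 0 for no effect and ±100 for the full control effect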
How it was run: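 FRET read-out (405 nm excitation, 460/530 nm emission) of a beta-lactamase reporter under a STAT-inducible element in ME-180 cervical carcinoma cells. Cells with compound receive 40 pM IL-6 for 5 h. Values are normalised to AC90 stimulation and AC90 JAK-inhibitor controls.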

[5] = biological target: Glucocorticoid receptor (Homo sapiens) (UniProt P04150); assay: GR-EFC Redistribution (AID 451; calls by dose curve; note: potency is the fitted concentration of half-maximal effect); settings: CHO-K1 GR-EFC translocation, beta-gal luminescence, 2 h
How it was run: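 Translocation of GR-ED fusion to nuclear EA restores b-gal, read by luminescence after 1 h room-temperature detection. Engineered CHO-K1 biosensor cells, 1,000/well, exposed 2 h at 37 C to titrations up to 46 uM final.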

[6] = biological target: Mitogen-activated protein kinase 10 (Mus musculus) (UniProt Q61831); assay: JNK3 AlphaScreen Assay (AID 530); settings: JNK3 lysate, c-Jun phosphorylation; series mostly up to 57.1 µM;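 note: kinase came from lysate of stimulated human HepG2 cells; signal reports phosphorylation of biotinylated GST-cJun 1-79 at Ser73 with 10 µM ATP; % is set by controls: 0 for no effect and ±100 for the full control effect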
How it was run: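 Kinase buffer: 20 mM Tris-HCl pH 7.6, 10 mM MgCl2, 1 mM DTT, 0.1 mM Na3VO4, 0.01% Tween-20; ATP 10 uM. Substrate biotin-GST-cJun(1-79), enzyme from activated HepG2 lysates. Detection by Ser73 phospho-antibody AlphaScreen.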

[7] = biological target: 3',5'-cyclic-AMP phosphodiesterase 4B (Homo sapiens) (UniProt Q07343); assay: qHTS Assay for Inhibitors of PDE-IV (AID 607; active = well fitted activation curve with a large enough effect in the main read-out, with a control signal flat, not every such curve was filed as active; note: % of control where 0% means no effect); settings: HEK293 ACTOne CNG channel cells, membrane potential fluorescence; series mostly up to 22.9 µM
How it was run: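 Cell-based read-out of cAMP via a modified cyclic nucleotide-gated channel and membrane potential dye (535/590 nm) in HEK293 cells expressing PDE4 endogenously. Compounds tested up to 22.9 uM final; 100 uM RO 20-1724 reference.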

[8] = qHTS Assay for Lipid Storage Modulators (AID 1519; calls by dose curve); settings: Drosophila S3 cells, BODIPY lipid droplet/cell ratio, laser cytometry, cells loaded with oleic acid; for activity change, negative = inhibition: at 57.5 µM (top of the series)
How it was run: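 Cells seeded at 5,000 per well were treated with compounds over a concentration series and loaded with oleic acid (400 uM, as added). Lipid droplet fluorescence (488 nm excitation, 500-530 nm channel) was read by laser-scanning cytometry and normalized to 20 uM Triacsin C.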

[9] = Primary qHTS for small molecule stabilizers of the endoplasmic reticulum resident proteome: Secreted ER Calcium Modulated Protein (SERCaMP) assay (AID 1508630; active = well fitted inhibition curve with a large enough effect; note: % is set by controls: 0 for no effect and ±100 for the full control effect); settings: SH-SY5Y GLuc-SERCaMP (Gaussia luciferase released on ER calcium loss) secretion, thapsigargin, luminescence; series mostly up to 38.4 µM
How it was run: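 The SH-SY5Y reporter protocol was run at 3 concentrations up to 38.3 uM (primary) or 11 concentrations (follow-up): 16 h compound, 100 nM thapsigargin for 4 h, then extracellular luciferase luminescence.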

[10] = measured here: cell count channel max response
[11] = measured here: lipid channel max response

Chain of 3',5'-cyclic-AMP phosphodiesterase 4B (Homo sapiens) (Q07343 whole entry, looked up): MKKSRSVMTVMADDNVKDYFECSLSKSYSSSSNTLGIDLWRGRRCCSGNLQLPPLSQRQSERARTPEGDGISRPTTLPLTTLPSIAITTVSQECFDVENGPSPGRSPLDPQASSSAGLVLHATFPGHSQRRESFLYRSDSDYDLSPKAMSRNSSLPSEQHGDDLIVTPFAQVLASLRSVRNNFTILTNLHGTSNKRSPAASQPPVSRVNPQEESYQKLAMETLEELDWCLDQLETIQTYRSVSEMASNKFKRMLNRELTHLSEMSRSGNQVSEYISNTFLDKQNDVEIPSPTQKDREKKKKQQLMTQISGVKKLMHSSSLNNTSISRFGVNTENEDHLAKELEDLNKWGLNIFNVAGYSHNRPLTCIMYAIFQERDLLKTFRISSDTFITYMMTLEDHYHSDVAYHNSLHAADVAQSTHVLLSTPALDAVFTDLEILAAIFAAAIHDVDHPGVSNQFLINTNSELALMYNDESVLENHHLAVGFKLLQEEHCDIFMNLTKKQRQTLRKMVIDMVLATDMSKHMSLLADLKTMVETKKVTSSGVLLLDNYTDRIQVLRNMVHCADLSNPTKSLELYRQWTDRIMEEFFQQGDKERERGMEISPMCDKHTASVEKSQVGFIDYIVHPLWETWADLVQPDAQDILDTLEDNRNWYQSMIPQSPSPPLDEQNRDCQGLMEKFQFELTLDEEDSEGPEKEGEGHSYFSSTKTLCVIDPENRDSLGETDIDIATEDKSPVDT
Chain of Glucocorticoid receptor (Homo sapiens) (P04150 whole entry, looked up, the tested form may be a part): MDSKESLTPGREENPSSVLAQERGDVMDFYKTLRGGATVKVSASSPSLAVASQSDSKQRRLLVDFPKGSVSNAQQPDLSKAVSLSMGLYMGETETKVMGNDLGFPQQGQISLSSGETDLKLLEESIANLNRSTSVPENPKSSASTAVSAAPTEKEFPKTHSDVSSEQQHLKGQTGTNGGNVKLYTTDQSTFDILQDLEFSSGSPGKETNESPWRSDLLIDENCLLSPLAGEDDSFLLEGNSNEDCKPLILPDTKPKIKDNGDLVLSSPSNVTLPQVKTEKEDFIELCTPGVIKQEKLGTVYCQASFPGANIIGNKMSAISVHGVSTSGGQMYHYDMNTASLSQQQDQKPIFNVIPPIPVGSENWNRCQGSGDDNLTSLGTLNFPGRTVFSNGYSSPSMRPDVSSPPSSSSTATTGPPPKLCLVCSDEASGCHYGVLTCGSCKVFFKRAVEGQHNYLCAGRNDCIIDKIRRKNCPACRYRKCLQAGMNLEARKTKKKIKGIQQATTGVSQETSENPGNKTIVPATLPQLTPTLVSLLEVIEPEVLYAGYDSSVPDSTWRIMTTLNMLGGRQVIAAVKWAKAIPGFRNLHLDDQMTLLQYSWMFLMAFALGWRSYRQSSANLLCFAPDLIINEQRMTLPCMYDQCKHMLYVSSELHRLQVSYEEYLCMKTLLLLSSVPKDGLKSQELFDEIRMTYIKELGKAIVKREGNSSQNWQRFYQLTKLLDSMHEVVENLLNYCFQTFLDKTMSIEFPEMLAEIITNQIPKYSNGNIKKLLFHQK
Chain of Lysosomal acid glucosylceramidase (Homo sapiens) (P04062 whole entry, looked up): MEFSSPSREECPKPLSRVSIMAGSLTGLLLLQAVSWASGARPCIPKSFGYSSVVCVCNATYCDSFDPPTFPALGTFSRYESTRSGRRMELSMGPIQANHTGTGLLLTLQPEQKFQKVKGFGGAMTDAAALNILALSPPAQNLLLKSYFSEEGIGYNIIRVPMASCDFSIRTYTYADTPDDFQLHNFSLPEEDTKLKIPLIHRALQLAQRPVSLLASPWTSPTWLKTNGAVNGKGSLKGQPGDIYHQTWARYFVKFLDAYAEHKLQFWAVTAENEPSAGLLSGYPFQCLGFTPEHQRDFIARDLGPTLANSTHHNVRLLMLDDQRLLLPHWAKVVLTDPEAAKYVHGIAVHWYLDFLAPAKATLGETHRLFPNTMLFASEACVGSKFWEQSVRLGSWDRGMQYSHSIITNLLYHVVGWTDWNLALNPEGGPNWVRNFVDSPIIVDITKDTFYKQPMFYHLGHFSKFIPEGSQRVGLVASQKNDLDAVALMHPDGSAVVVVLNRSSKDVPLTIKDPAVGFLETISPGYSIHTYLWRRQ

Row | SMILES | Potency [1] | activity change, negative = inhibition [2] | activity change, negative = inhibition [3] | activity, negative = inhibition [4] | Potency [5] | Potency [6] | Potency [7] | activity change, negative = inhibition [8] | max response [8, 10] [%] | max response [8, 11] [%] | outcome [9]
1 | O=C(c1csnn1)N1CCC2(CC1)CN(c1ncccn1)C2 | > 11.4 µM (inactive) | 13.2% (inactive) | 16.9% (inactive) | 1.44% (inactive) | > 46 µM (inactive) | inactive | inactive | 0.698% (inactive) | -0.721 | 1.07 | inactive
2 | COc1ccc(NC(=O)N2CCCC3(CCN(C(=O)c4ccncc4)CC3)C2)cc1 | > 11.4 µM (inactive) | -8.03% (inactive) | -13.4% (inactive) | -2.92% (inactive) | > 46 µM (inactive) | inactive | inactive | 4.52% (inactive) | 10.2 | 18.3 | inactive
3 | COCC(=O)N1CCC2(CC1)CN(c1ccccc1)C2 | > 11.4 µM (inactive) | -8.7% (inactive) | 2.5% (inactive) | 10.6% (inactive) | > 46 µM (inactive) | inactive | inactive | 4.95% (inactive) | 15 | 21.1 | inactive
4 | Cc1noc(C)c1C(=O)N1CCC2(CC1)CCN(c1ncccn1)CC2 | > 11.4 µM (inactive) | 16.2% (inactive) | 5.74% (inactive) | 3.32% (inactive) | > 46 µM (inactive) | inactive | inactive | 5.54% (inactive) | 6.46 | 13.5 | inactive
5 | Cc1noc(C)c1C(=O)N1CCC[C@@]2(CCN(C(c3ccccc3)c3ccccc3)C2)C1 | > 11.4 µM (inactive) | -7.96% (inactive) | -12.7% (inactive) | -6.89% (inactive) | > 46 µM (inactive) | inactive | inactive | 2.35% (inactive) | 12.4 | 16.6 | inactive
6 | N#Cc1cccc(NC(=O)N2CC[C@@]3(CCCN(C(=O)c4cnccn4)C3)C2)c1 | > 11.4 µM (inactive) | -6.32% (inactive) | 12.8% (inactive) | 3.28% (inactive) | > 46 µM (inactive) | inactive | inactive | 8.9% (inactive) | 14.7 | 23.6 | inactive
7 | O=C(c1cc(C(F)(F)F)cc(C(F)(F)F)c1)N1CCC2(CC1)CCN(c1ccccc1)CC2 | > 11.4 µM (inactive) | 24.2% (inactive) | -4.75% (inactive) | -7.04% (inactive) | > 46 µM (inactive) | inactive | inactive | -9.68% (inactive) | 10.5 | 0.292 | inactive
8 | CC(=O)N1CCC2(CC1)CN(c1cccc(-c3ccccc3)c1)C2 | > 11.4 µM (inactive) | -4.65% (inactive) | 16.1% (inactive) | 1.02% (inactive) | > 46 µM (inactive) | inactive | inactive | 6.04% (inactive) | 6.96 | 17.4 | inactive
9 | CC(=O)N1CCC[C@@]2(CCN(C(c3ccccc3)c3ccccc3)C2)C1 | > 11.4 µM (inactive) | -0.322% (inactive) | 3.9% (inactive) | -10.9% (inactive) | > 46 µM (inactive) | inactive | inactive | -4.88% (inactive) | -3.73 | -8.87 | inactive
10 | COCC(=O)N1CCC[C@@]2(CCN(Cc3cc(C(F)(F)F)cc(C(F)(F)F)c3)C2)C1 | > 11.4 µM (inactive) | 3.75% (inactive) | 6.67% (inactive) | 9.45% (inactive) | > 46 µM (inactive) | inactive | inactive | 5.27% (inactive) | 7.6 | 16.2 | inactive
11 | COc1ccc(C(=O)N2CCC[C@@]3(CCN(c4ccncc4)C3)C2)cc1 | > 11.4 µM (inactive) | -1.81% (inactive) | -12.2% (inactive) | -6.9% (inactive) | > 46 µM (inactive) | inactive | inactive | 0.196% (inactive) | -12 | -10.7 | inactive
12 | O=S(=O)(c1ccccc1)N1CCC2(CCN(c3cccc(-c4ccccc4)c3)CC2)CC1 | > 11.4 µM (inactive) | -5.65% (inactive) | -3.11% (inactive) | -8.83% (inactive) | > 46 µM (inactive) | inactive | inactive | 5.8% (inactive) | 17.8 | 24.9 | inactive
13 | CC(=O)N1CCC2(CC1)CCN(c1ncccn1)CC2 | > 11.4 µM (inactive) | -16.8% (inactive) | -1.48% (inactive) | 10.5% (inactive) | > 46 µM (inactive) | inactive | inactive | 4.77% (inactive) | 8.06 | 17.2 | inactive
14 | O=C(c1ccncc1)N1CCC2(CCCN(c3ccccc3)C2)CC1 | > 11.4 µM (inactive) | -3.67% (inactive) | 3.61% (inactive) | -3.54% (inactive) | > 46 µM (inactive) | inactive | inactive | 6.76% (inactive) | 7.52 | 17.5 | inactive
15 | CC(=O)N1CCC[C@@]2(CCN(C(=O)Nc3ccccc3)C2)C1 | > 11.4 µM (inactive) | 10.4% (inactive) | 22.8% (inactive) | -3.7% (inactive) | > 46 µM (inactive) | inactive | inactive | 3.44% (inactive) | -12.3 | -5.99 | inactive

— PubChem BioAssay (NCATS)
